A short description of experiment [1]: qHTS Assay for Lipid Storage Modulators (AID 1519; calls by dose curve; as to activity change, negative = inhibition: % is scaled to controls: 0 for no effect and ±100 for the full control effect). The following applies: Drosophila S3 cells, BODIPY lipid droplet/cell ratio, laser cytometry, cells loaded with oleic acid. An outline of the steps:
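Cells seeded at 5,000 per well were treated with compounds over a concentration series and loaded with oleic acid (400 uM, as added). Lipid droplet fluorescence (488 nm excitation, 500-530 nm channel) was read by laser-scanning cytometry and normalized to 20 uM Triacsin C.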
For orientation: Quantitative high-throughput screening tests each substance at several concentrations.

Experiment [2] in a line: Validation of Assay for Modulators of Lamin A Splicing (AID 1459; active = well fitted curve in the direction sought with a large enough effect in the signal ratio; the % refers to the signal ratio;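 also: cells exposed to compound for two days before reading; 0% is about no effect; ratio rise marks activators and ratio drop marks inhibitors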). The conditions noted are these: Lamin A splicing dual RFP/GFP fluorescence reporter; series mostly up to 9.22 µM. An outline of the steps: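 Readout: ratio of GFP (500-530 nm) to RFP (575-640 nm) total object intensity by 488 nm laser-scanning cytometry after 48 hrs. Cells were HeLa S3 clones carrying lamin A-EGFP minigene plus DsRed2 viability reporter; vehicle 0.5% DMSO final.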

The target of experiment [3] is DNA repair nuclease/redox regulator APEX1 (Homo sapiens) (UniProt P27695). Put plainly: qHTS Validation Assay for Inhibitors of the Human Apurinic/apyrimidinic Endonuclease 1 (APE1) (AID 1705;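 also: TAMRA fluorescence gain over two minutes as APE1 cuts a quenched THF abasic duplex; % is scaled to controls: 0 for no effect and ±100 for the full control effect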). The following applies: purified APE1 endonuclease activity, fluorescence, titration; series mostly up to 57.1 µM. In a few lines: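 Read-out: TAMRA fluorescence (525 nm ex, 598 nm em) from cleavage of a quenched THF abasic-site duplex, 50 nM final; activity taken as intensity change between third and first of three reads 60 s apart.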

Experiment [4] addresses Endonuclease 4 (Escherichia coli (strain K12)) (UniProt P0A6C1). Description: Counterscreen for APE1 Inhibitors: qHTS Validation Assay for Inhibitors of Endonuclease IV (AID 1708). Also: % is scaled to controls: 0 for no effect and ±100 for the full control effect. The conditions noted are these: E. coli endonuclease IV, DNA cleavage fluorescence; series mostly up to 57.1 µM. In a few lines:
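Read-out: fluorescence rise (ex 525/em 598 nm) from incision of a TAMRA/BHQ-2 double-stranded THF abasic-site substrate (50 nM), measured kinetically; third-minus-first read difference gave reaction progress. Enzyme 2 nM.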

Experiment [5] concerns the target Alpha-galactosidase A (Homo sapiens) (UniProt P06280). Description: Counterscreen for Glucocerebrosidase Inhibitors: qHTS Assay for Human alpha-Galactosidase at pH 4.5 (AID 992). Also: 0% is about no effect. The following applies: purified enzyme, fluorogenic substrate; series mostly up to 76.9 µM. An outline of the steps:
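Fluorogenic 4-MU alpha-D-galactoside (80 uM) hydrolysis, 2 nM enzyme, pH 4.5 citrate buffer + 0.005% Tween-20; 20 min RT; NaOH/glycine pH 10 stop; Ex365/Em440. Compounds titrated 0.7 nM–77 uM; Hill-equation AC50.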
For orientation: The purpose of a counterscreen is to sort out artefacts and off-target activity.

For experiment [6], the target named is alpha-glucosidase (Oryza sativa, rice) (UniProt Q653V4). Put plainly: Counterscreen for Glucocerebrosidase Inhibitors: qHTS Assay for Rice alpha-Glucosidase at pH 5.0 (AID 997).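 Also: 0% = full activity with enzyme and -100% = basal without enzyme.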 The conditions noted are these: rice alpha-glucosidase enzyme activity; series mostly up to 76.9 µM. An outline of the steps:
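Endpoint fluorogenic assay at pH 5.0: compounds (0.7 nM to 77 uM) titrated against 4 nM rice enzyme and 400 uM 4-MU-alpha-glucoside for 20 min at room temperature; NaOH/glycine stop, read ex 365/em 440 nm, Hill-fitted AC50.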

Where [7] appears, read: measured here: cell count channel max response.
[8] abbreviates: measured here: lipid channel max response.

The record followed here is PubChem BioAssay (NCATS).

Molecules are shown by their SMILES. Inconclusive results are not listed. The source made the active and inactive calls. Unless noted, calls follow the shape of the dose curve; as a rule, active = well fitted curve in the direction sought with a large enough effect; inconclusive = small, poorly fitted or top-dose-only effect, or another doubt; inactive = no such curve, though single readings can be large; an effect the other way counts as inactive or inconclusive.

Sequence of DNA repair nuclease/redox regulator APEX1 (Homo sapiens) (P27695 whole entry, looked up): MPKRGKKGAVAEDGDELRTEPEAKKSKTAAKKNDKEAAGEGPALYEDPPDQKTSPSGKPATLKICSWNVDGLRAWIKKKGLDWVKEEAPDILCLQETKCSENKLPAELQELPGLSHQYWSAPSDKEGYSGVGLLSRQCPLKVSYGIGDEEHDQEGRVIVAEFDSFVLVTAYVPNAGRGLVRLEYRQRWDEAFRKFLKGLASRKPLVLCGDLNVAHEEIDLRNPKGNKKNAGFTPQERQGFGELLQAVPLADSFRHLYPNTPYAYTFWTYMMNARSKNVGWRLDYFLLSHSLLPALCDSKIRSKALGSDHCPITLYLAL
Sequence of Alpha-galactosidase A (Homo sapiens) (P06280 whole entry, looked up): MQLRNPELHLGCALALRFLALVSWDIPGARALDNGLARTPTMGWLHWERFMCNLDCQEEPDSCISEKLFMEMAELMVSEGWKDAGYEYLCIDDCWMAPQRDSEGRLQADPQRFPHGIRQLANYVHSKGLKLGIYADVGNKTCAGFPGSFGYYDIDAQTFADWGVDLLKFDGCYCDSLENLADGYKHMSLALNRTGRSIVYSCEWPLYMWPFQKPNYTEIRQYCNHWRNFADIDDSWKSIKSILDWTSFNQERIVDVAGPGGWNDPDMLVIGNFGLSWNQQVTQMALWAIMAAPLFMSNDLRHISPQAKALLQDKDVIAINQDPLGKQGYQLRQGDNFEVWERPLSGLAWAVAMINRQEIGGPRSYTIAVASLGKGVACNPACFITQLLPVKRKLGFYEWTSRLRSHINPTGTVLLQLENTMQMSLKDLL

In the case of `c1ccc(-c2ccc(C(c3ccccc3)n3ccnc3)cc2)cc1` (stereo not given), the activity change, negative = inhibition in experiment [1] (at 57.5 µM (top of the series)) was 13.6% (inactive). In addition, the max response in experiment [1] (setting [7]) came out at 10.1%; in experiment [1] (setting [8]), 27.7%.
In the case of `COC(=O)[C@H]1[C@H]2C[C@H]3c4[nH]c5ccccc5c4CCN3C[C@H]2CC[C@@H]1O`, the molecule was classed as inactive in experiment [2] and in experiment [4]. In experiment [3], the Potency result is “inactive”.
Regarding `COc1c(C)c2c(c(O)c1C/C=C(\C)CCC(=O)O)C(=O)OC2`, the activity change, negative = inhibition in experiment [1] (at 25.7 µM (top of the series)) is -1.1% (inactive). Moreover, the results for the max response in experiment [1] (setting [7]) and in experiment [1] (setting [8]) were 6.28% and 5.14%, respectively.
For `CCCCOc1ccc(OCCCN2CCOCC2)cc1`, in that order: -0.243% (inactive), -13.4% and -13.4%.
As to `CCCCOc1ccc(C(=O)CCN2CCCCC2)cc1`, the activity change, negative = inhibition in experiment [1] (at 57.5 µM (top of the series)) was -7.63% (inactive). In addition, the values for the max response in experiment [1] (setting [7]) and in experiment [1] (setting [8]) were 0.252% and 0.832%, respectively.
Take `CCn1cc(C(=O)O)c(=O)c2cnc(N3CCCC3)nc21`: in experiment [1] (at 25.7 µM (top of the series)), the activity change, negative = inhibition was -3.05% (inactive). In addition, the max response in experiment [1] (setting [7]) was -11.9%; in experiment [1] (setting [8]), -16.2%.
For `Oc1c(I)cc(I)c2cccnc12`, in experiment [1] (at 57.5 µM (top of the series)), the activity change, negative = inhibition was -2.05% (inactive). The max response turned out to be 9.29% in experiment [1] (setting [7]) and 10.6% in experiment [1] (setting [8]).
As to `CC(C)COC(=O)OCN1C(=O)CN(CCN2CC(=O)N(COC(=O)OCC(C)C)C(=O)C2)CC1=O`, the call in experiment [5], in experiment [6], in experiment [2] and in experiment [4] was inactive. Further, the activity change, negative = inhibition in experiment [1] (at 57.5 µM (top of the series)) was 1.23% (inactive). Besides, the values for the max response in experiment [1] (setting [7]) and in experiment [1] (setting [8]) were 3.57% and 4.19%, respectively.
In the case of `CC1(C)CCC(NC(=O)[C@@H](N)CCC(=O)O)CC1`, the call in experiment [2] and in experiment [4] was inactive. Also, the Potency result in experiment [3] was “inactive”.
Turning to `C/C=C/c1ccc(OC)cc1`, in experiment [1] (at 57.5 µM (top of the series)), the activity change, negative = inhibition is 9.09% (inactive). The max response in experiment [1] (setting [7]) came to 9.56%; in experiment [1] (setting [8]), 22.7%.
In the same order, the values of `CC[N+](CC)(CCNC(=O)C(=O)NCC[N+](CC)(CC)Cc1ccccc1Cl)Cc1ccccc1Cl` are 1.97% (inactive), -14% and -12.6%.
Take `O=C(O)c1cc2cc(Cc3cccnc3)ccc2o1`: the molecule was called inactive in experiment [5], in experiment [6], in experiment [2] and in experiment [4]. For the same molecule, the activity change, negative = inhibition in experiment [1] (at 57.5 µM (top of the series)) is 4.53% (inactive). The max response in experiment [1] (setting [7]) worked out at 9.59%; in experiment [1] (setting [8]) it was 18.2%. For the same molecule, in experiment [3], the Potency entry was “inactive”.
